Measurements from PubChem BioAssay (Tox21).
Inconclusive results are not listed. Unmarked numbers belong to inactive results. Unless noted, calls follow the shape of the dose curve; as a rule, active = well fitted cell-killing curve with a large enough effect in the repeat runs; inconclusive = weak or mixed curves, or effect the other way; inactive = no such curve, though single readings can be large or run the other way.

experiment: qHTS assay for small molecule activators of the heat shock response signaling pathway - cell viability counter screen (AID 743209); settings: HSE-bla HeLa viability, CellTiter-Glo luminescence, 5 h; series mostly up to 62.6 µM; activity change, negative = cytotoxicity: at the top concentration; also: nearly all actives have a fitted effect of over 50% in size
Outline: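 HSE-bla HeLa; 1500 cells/well; overnight 37 C, 5% CO2; compound 5 h 37 C; LiveBLAzer B/G substrate 2.5 h RT; CellTiter-Glo 30 min RT; luminescence.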
% is scaled to controls: 0 for no effect and ±100 for the full control effect.

Row | Structure (SMILES) | activity change, negative = cytotoxicity
1 | CC(=O)C1CCCCC1=O (centres undefined) | -4.1%
2 | C=CC(C)(CCC=C(C)C)OC(=O)CC (centres undefined) | 2.83%
3 | CCCCN1C=CN(C)C1 | -9.55% [at 29.1 µM]
4 | Cc1ccc(-c2ncc(Cl)cc2-c2ccc(S(C)(=O)=O)cc2)cn1 | 0.673%
5 | C=COCC1CCC(COC=C)CC1 (centres undefined) | -2.66%
6 | O=S(=O)(O)c1cccc(S(=O)(=O)O)c1 | -15%
7 | O=C(CO)[C@@H](O)[C@H](O)[C@@H](O)CO | 4.94%
8 | CCCCCCCC1CCCC1=O (centres undefined) | -4.4%
9 | C=CCOCC(O)CO (centres undefined) | -4.63%
10 | O=C(O)Cc1csc(-c2ccc(Cl)cc2)n1 | -1.49%
11 | CCC(C)(CCCC(C)C)OC(C)=O (centres undefined) | 0.0944%
12 | CC(=O)Oc1cccc(C)c1 | -6.5%
13 | [K+] | 1.1%
14 | CC(C)=CCC/C(C)=C/C#N | 13.7% [at 81.1 µM]
15 | CCOC(=O)COc1cc(-n2ncc(C(F)(F)F)c(C)c2=O)c(F)cc1Cl | 0.841%
16 | C=CC(=O)OCCCl | 2.03% [at 81.1 µM]
17 | C1CCC2(CCCCO2)OC1 | -1.05%
18 | O=C(O)CNC(=O)c1ccc(CO)o1 | 5.29%
19 | Cc1cccc(C)c1NC(=O)CC12CCCN1CCC2 | -21.9%

Row | Structure (SMILES) | activity change, negative = cytotoxicity
20 | CC(C)(N)C#N | 8.41% [at 81.1 µM]
21 | CCCCN(CCC(=O)OCC)C(C)=O | -0.935%
22 | CO[Si](C)(OC)c1ccccc1 | 2.33%
23 | CCCCCCCCCCCCCCCCCCO | -5.05%
24 | CCC1C(=O)OCC1Cc1cncn1C (centres undefined) | -0.678%
25 | O=S(=O)(O)c1cc(O)c(O)c(S(=O)(=O)O)c1 | -2.63%
26 | CCCCCC(=O)OCCc1ccccc1 | -2.35%
27 | O=C(O)c1cc(C(=O)O)cc(C(=O)O)c1 | 2.36% [at 81.1 µM]
28 | CCCCOCCOC(=O)COc1cc(Cl)c(Cl)cc1Cl | -6.59%
29 | OCCCCCO | 0.465% [at 81.1 µM]
30 | CN(C)CCN(C)CCN(C)C | 2.66%
31 | CC(=O)c1cnccn1 | -1.03% [at 81.1 µM]
32 | CCCCOC(=O)CCC(C)=O | -0.327%
33 | CC(C)c1ccc2ncccc2c1 | -0.672%
34 | CCOC(=O)COC(=O)c1ccccc1C(=O)OCC | 18.1%
35 | CCCCCCCCCCOc1cc2c(=O)c(C(=O)OCC)c[nH]c2cc1OCC | 1.04% [at 5.95 µM]
36 | CCN[C@H]1C[C@H](C)S(=O)(=O)c2sc(S(N)(=O)=O)cc21 | -3.87%
37 | CCNS(=O)(=O)c1ccc(C)cc1 | -1.22% [at 81.1 µM]

experiment: qHTS assay for small molecule activators of the heat shock response signaling pathway (AID 743210; active = well fitted activation curve with a large enough effect in the signal ratio in the repeat runs, with a control signal flat, not every such curve was filed as active; the % refers to the signal ratio;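 also: HeLa cells with beta-lactamase reporter driven by heat shock elements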); settings: HeLa HSE-bla reporter, beta-lactamase ratio, 5 h; series mostly up to 62.6 µM; activation: at the top concentration
Outline: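 Activation of heat shock element-controlled beta-lactamase expression is measured in HeLa cells by LiveBLAzer FRET fluorescence, with compound exposure lasting 5 h at 37 C and substrate loading 2.5 h at room temperature.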

Row | Structure (SMILES) | activation
38 | CC(=O)C1CCCCC1=O (centres undefined) | 1.61%
39 | C=CC(C)(CCC=C(C)C)OC(=O)CC (centres undefined) | 0.0296%
40 | CCCCN1C=CN(C)C1 | 2.71% [at 29.1 µM]
41 | Cc1ccc(-c2ncc(Cl)cc2-c2ccc(S(C)(=O)=O)cc2)cn1 | -0.175%
42 | O=C(CO)[C@@H](O)[C@H](O)[C@@H](O)CO | -0.225%
43 | CCCCCCCC1CCCC1=O (centres undefined) | -0.0605%
44 | C=CCOCC(O)CO (centres undefined) | -0.315%
45 | O=C(O)Cc1csc(-c2ccc(Cl)cc2)n1 | -1.25%
46 | CC(=O)Oc1cccc(C)c1 | 0.477%
47 | [K+] | -0.657%
48 | CCOC(=O)COc1cc(-n2ncc(C(F)(F)F)c(C)c2=O)c(F)cc1Cl | -0.165%
49 | C=CC(=O)OCCCl | 0.367% [at 81.1 µM]
50 | C1CCC2(CCCCO2)OC1 | -0.11%
51 | O=C(O)CNC(=O)c1ccc(CO)o1 | -1.43%
52 | Cc1cccc(C)c1NC(=O)CC12CCCN1CCC2 | -0.075%
53 | CC(C)(N)C#N | 0.526% [at 81.1 µM]

Row | Structure (SMILES) | activation
54 | CCCCN(CCC(=O)OCC)C(C)=O | -1.29%
55 | CO[Si](C)(OC)c1ccccc1 | -1.04%
56 | CCCCCCCCCCCCCCCCCCO | -1.03%
57 | CCC1C(=O)OCC1Cc1cncn1C (centres undefined) | -0.907%
58 | O=S(=O)(O)c1cc(O)c(O)c(S(=O)(=O)O)c1 | -0.635%
59 | CCCCCC(=O)OCCc1ccccc1 | -2.23%
60 | O=C(O)c1cc(C(=O)O)cc(C(=O)O)c1 | -0.0139% [at 81.1 µM]
61 | CCCCOCCOC(=O)COc1cc(Cl)c(Cl)cc1Cl | 0%
62 | OCCCCCO | 0% [at 81.1 µM]
63 | CN(C)CCN(C)CCN(C)C | -1.46%
64 | CC(=O)c1cnccn1 | -0.378% [at 81.1 µM]
65 | CC(C)c1ccc2ncccc2c1 | 1.24%
66 | CCOC(=O)COC(=O)c1ccccc1C(=O)OCC | -0.586%
67 | CCCCCCCCCCOc1cc2c(=O)c(C(=O)OCC)c[nH]c2cc1OCC | -0.938% [at 5.95 µM]
68 | CCN[C@H]1C[C@H](C)S(=O)(=O)c2sc(S(N)(=O)=O)cc21 | -0.79%
69 | CCNS(=O)(=O)c1ccc(C)cc1 | -0.903% [at 81.1 µM]
